Assay outcomes (PubChem BioAssay)
GPT2 inhibitor: Primary qHTS assay for inhibitors of Glutamate pyruvate transaminase 2 (GPT2) | hit rate 0.25% among 100,000 | Potency, µM (doses to about 57.7 µM), inactives show at the top dose activity change, negative = inhibition, most hits filed as inhibitors | Alanine aminotransferase 2 (Homo sapiens), Q8TD30 | Recombinant GPT2, coupled pyruvate oxidase/HRP Amplex Red fluorescence; note: nearly all actives have a fitted effect of over 60% in size
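Recombinant GPT2 (10ng/uL) with 250uM a-KG and 2mM L-alanine, 30 min at room temperature, in HEPES pH 7.5 buffer. Pyruvate detected by pyruvate oxidase/HRP/Amplex Red fluorescence after 30 min in the dark; AOA (50uM) as positive control.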
NPR1 antag: Natriuretic polypeptide receptor (hNpr1) antagonism - Primary qHTS; HEK293 hNpr1 GloSensor cGMP, ANP-stimulated luminescence; AID 1347048, 2019; hit rate 1.6% among 76,000; Potency, µM (top dose mostly 46.3 µM), inactives show at the highest dose activity change, negative = inhibition, usual class: inhibitors; Atrial natriuretic peptide receptor 1 (Homo sapiens), P16066; calls by dose curve; note: nearly all actives have a fitted effect of over 60% in size
Target sequence (P16066 whole entry, looked up): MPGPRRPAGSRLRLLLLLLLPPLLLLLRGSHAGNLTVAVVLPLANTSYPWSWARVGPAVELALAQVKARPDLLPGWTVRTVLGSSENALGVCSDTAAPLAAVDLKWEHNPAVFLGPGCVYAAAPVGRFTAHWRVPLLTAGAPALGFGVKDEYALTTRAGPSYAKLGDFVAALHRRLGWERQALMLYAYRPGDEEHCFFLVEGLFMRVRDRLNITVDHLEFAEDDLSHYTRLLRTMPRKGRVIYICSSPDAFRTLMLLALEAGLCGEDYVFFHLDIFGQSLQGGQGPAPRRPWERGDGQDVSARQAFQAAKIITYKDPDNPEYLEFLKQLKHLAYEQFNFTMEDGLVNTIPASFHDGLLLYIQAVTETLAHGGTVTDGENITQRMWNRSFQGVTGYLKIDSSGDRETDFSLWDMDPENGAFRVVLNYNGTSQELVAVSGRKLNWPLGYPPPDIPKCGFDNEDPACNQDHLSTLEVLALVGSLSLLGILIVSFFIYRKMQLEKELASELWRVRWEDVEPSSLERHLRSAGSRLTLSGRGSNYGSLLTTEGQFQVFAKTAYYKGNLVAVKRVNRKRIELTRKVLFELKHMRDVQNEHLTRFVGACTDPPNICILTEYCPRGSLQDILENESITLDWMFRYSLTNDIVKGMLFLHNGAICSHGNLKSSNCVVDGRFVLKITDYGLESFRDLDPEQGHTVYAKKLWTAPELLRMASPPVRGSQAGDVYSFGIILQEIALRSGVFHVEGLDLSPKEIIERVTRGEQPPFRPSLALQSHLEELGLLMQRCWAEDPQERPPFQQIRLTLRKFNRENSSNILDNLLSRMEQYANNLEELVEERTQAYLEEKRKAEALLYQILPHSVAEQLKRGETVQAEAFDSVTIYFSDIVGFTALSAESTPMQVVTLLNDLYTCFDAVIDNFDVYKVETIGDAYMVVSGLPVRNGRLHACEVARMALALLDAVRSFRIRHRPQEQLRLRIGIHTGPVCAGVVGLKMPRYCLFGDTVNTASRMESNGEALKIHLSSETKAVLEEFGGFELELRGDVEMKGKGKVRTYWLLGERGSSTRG
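HEK293 cells stably expressing human Npr1 and cGMP GloSensor pGS-40F, loaded 2 h with 2% GloSensor reagent, given compound 30 min at room temperature. Luminescence read before and 20 min after 0.1 nM hNppA.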
3T3 cytotox: Cytotoxic Profiling in NIH 3T3 Cell Line of Diverse Libraries Using Quantitative High-Throughput Screening; NIH 3T3 viability, CellTiter-Glo ATP luminescence, 48-72 h; Potency, µM (titrated, usually from 96.7 µM), for inactives: top-dose activity change, negative = cytotoxicity, usual class: inhibitors; hit rate 4.3% among 94,000; AID 1345082, 2018; note: nearly all actives have a fitted effect of over 55% in size
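Cells were seeded at 400 per well, treated with pin-transferred compound, and kept 48 or 72 hr at 37 °C before CellTiter-Glo addition and luminescence imaging of cellular ATP.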
FLuc inh: Firefly luciferase inhibition profiling of diverse chemical library using quantitative high-throughput screening. Potency, µM (top dose mostly 115 µM), usual class: inhibitors. hit rate 2.5% among 76,000. Luciferin 4-monooxygenase (Photinus pyralis), P08659. purified P. pyralis luciferase, luminescence, biochemical; note: nearly all actives have a fitted effect of over 65% in size
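Inhibitors were tested against purified firefly luciferase in a biochemical, low-substrate format (both substrates at 10uM) and luminescence measured with a CCD imager.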
HEK cytotox: Cytotoxic Profiling in HEK 293 Cell Line of Diverse Libraries Using Quantitative High-Throughput Screening | HEK 293 viability, ATP luminescence (CellTiter-Glo), 48-72 h | Potency, µM (series often up to 115 µM), inactives show at the top dose activity change, negative = cytotoxicity, hits mostly inhibitors | hit rate 6.6% among 94,000; note: nearly all actives have a fitted effect of over 60% in size
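HEK 293 cells at 250 cells/well were exposed to compounds by pintool transfer for 48 or 72 hr at 37 degree Celsius, 5% CO2. Viability was read as ATP-coupled luminescence with CellTiter-Glo after 10 min at room temperature.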
An asterisk follows results filed as active; i = inactive; ? = inconclusive; nt = no result shown; ! = not active in a repeat; [ ] = remark or other dose. In the library only some 10% were active in any assay of this set; here they are far more common. Unless noted, calls come from the whole dose curve; as a rule, active = well fitted curve in the direction sought with a large enough effect; inconclusive = small, poorly fitted or top-dose-only effect, or another doubt; inactive = no such curve, though single readings can be large; an effect the other way counts as inactive or inconclusive. % is set by controls: 0 for no effect and ±100 for the full control effect; potency is the fitted concentration of half-maximal effect.

SMILES	GPT2 inhibitor	NPR1 antag	3T3 cytotox	FLuc inh	HEK cytotox
O=C([C@@H]1C[C@H](Oc2ccccc2)CN1C(=O)CCC1CCCC1)N1CCCC1	-21%	9%	?	i	-27%
CC(Cc1ccc2c(c1)OCO2)CN1CCC(CO)(CN2CCCC2)CC1 (stereo not drawn)	0%	-11%	40µM*	i	?
COCCc1noc(-c2nc(-c3ccccc3F)no2)n1	1%	-2%	-1%	28µM*	-12%
CCCS(=O)(=O)N1CCC(Oc2ccc(-c3noc(C(C)C)n3)cc2)C1 (stereo not drawn)	i	?	?	?	?
CCCN(C)C(=O)c1onc(-c2ccc(OC)cc2)c1[C@H](C)O	3%[88.5 µM]	-2%[70.6 µM]	-18%[138 µM]	i	-9%[172 µM]
CC1(C(=O)NCc2cnccn2)CCCc2cnc(NCc3ccccc3)nc21 (stereo not drawn)	3%[88.5 µM]	4%[70.6 µM]	89µM*	i	-4%[172 µM]
COc1ccc(Nc2ccnc(N3CCN(C(=O)c4ccccc4Cl)CC3)n2)cc1	-2%	nt	?	nt	40µM*
COc1ccc(Nc2cnc3ccc(N4CCOCC4)nn23)cc1	-10%[88.5 µM]	-4%[70.6 µM]	?	i	?
COc1ccc(CC(=O)N2CCC3(C2)C(=O)N(CCc2ccccc2)c2ccccc23)cc1 (stereo not drawn)	1%	0%	?	i	40µM*!
Cc1ccccc1-c1cnc2n[nH]c(-c3ccccc3)c2n1	-4%[88.5 µM]	-23%[70.6 µM]	50µM*	i	89µM*
O=c1cc(-c2ccccn2)oc2c(Nc3cccnc3)nccc12	i	4%[70.6 µM]	11µM*	i	?
O=C1N(C2CCCCC2)C[C@H]2CN(S(=O)(=O)c3ccc(F)cc3)CCN12	1%[88.5 µM]	-2%[70.6 µM]	35µM*	i	?
Cc1ccccc1N1Cc2c(NCCc3ccc(F)cc3)ncnc2N(C)CC1=O	i	0%	?	i	?
CCc1nc2c(c(-c3ccc(OC)cc3)n1)CCN(C(=O)c1ccccc1OC)CC2	i	nt	?	nt	-5%
CC(C)C(=O)NC1CCN(c2ccc3nnc(-c4ccccc4)n3n2)CC1	nt	nt	-24%	nt	-13%
Cc1csc(NC(=O)c2cnc3c(c2)N([S+](=O)([O-])c2cccnc2)CCC3)n1	-10%[88.5 µM]	6%[70.6 µM]	100µM*	i	-13%[172 µM]
CCOc1ccc(NC(=O)N2CCC(Oc3ncccc3C(=O)N3CCCCC3)C2)cc1 (stereo not drawn)	i	1%	0%	i	9%
CCNC(=O)C1C(c2cccc(NC(=O)c3ccccc3)c2)OC(=O)N1Cc1ccc(C)cc1 (stereo not drawn)	i	-19%	?	i	?
CCOc1ccccc1NC(=O)Cn1c(-c2ccccc2)nc(C)c(CCO)c1=O	i	-11%	-3%	i	-26%
Cc1nn(-c2ccccc2)c2c1C(C1CC1)N(CC1CN(C(=O)c3ccc(F)cc3)C1)C2=O (stereo not drawn)	nt	nt	?	nt	35µM*
Cc1cccc(C2c3cc(OCc4nc(C(=O)NC(C)C)co4)ccc3CCN2C(=O)C2CC2)c1 (stereo not drawn)	i	-16%	14µM*	i	18µM*
O=C(NCc1cccc(F)c1)C1CCCN(Cc2cccc(-c3cccs3)c2)C1 (stereo not drawn)	nt	nt	40µM*	nt	?
COC(=O)c1ccc2nc(C[C@@H]3C[C@@H](C(C)C)[C@H](CNC4CCN(C(C)=O)CC4)C=C3C)[nH]c2c1	i	1%	?	i	?
Cn1cc(CN2CCOC[C@H]2c2nc(C(C)(C)C)co2)c2ccccc21	0%[88.5 µM]	9%[70.6 µM]	?	i	89µM*
COc1ccc(-c2cc(C[C@@H]3CC[C@H](O)[C@@H](CNCc4cccc(OC)c4)O3)no2)cc1	-2%	?	?	?	?
SMILES	GPT2 inhibitor	NPR1 antag	3T3 cytotox	FLuc inh	HEK cytotox
COCc1ccc2c(c1)c(OC(C)(C)C(=O)NC1CCN(C)CC1)nn2CCC(C)C	-17%[88.5 µM]	3%[70.6 µM]	89µM*	i	?
Cc1ccc(CN2C[C@H]3CN(Cc4cccc(OC(F)(F)F)c4)CCN3C2=O)cc1	-15%[88.5 µM]	-18%[70.6 µM]	45µM*	i	63µM*
Cc1noc(-c2ccc3c(c2)OCO3)c1C(=O)NCCC(c1ccccc1)c1ccccc1	1%	-17%	?	i	22µM*
COc1ccc(CN2CC(CNc3ccccc3)C3(C2)CN(c2ccccc2)C3)cc1O (stereo not drawn)	?	-8%[70.6 µM]	28µM*	i	40µM*
CN1C[C@H](NCc2ccc(F)cc2)CCC[C@@H](C(=O)N(C)Cc2cccnc2)CC1=O	-3%[88.5 µM]	-6%[70.6 µM]	-13%[174 µM]	i	?
COc1ccc(C(=O)N2CCC(N3C(=O)c4c(c(C)nn4-c4ccccc4)C3C(C)C)CC2)cc1 (stereo not drawn)	nt	nt	-27%	nt	-13%
c1cncc(O[C@H]2COCCN(C3CCC3)C2)c1	1%[88.5 µM]	1%[70.6 µM]	50µM*	i	?
NC(=O)[C@@H](Cc1ccccc1)NC(=O)[C@@]1(O)C[C@@H](O)[C@H](O)[C@@H](NC(=O)Cc2cccs2)C1	-6%	4%	-12%	i	-3%
COc1ccccc1C(=O)N1CCCn2nc(C)c(-c3ccccc3-c3ccccc3)c21	i	-1%[70.6 µM]	?	i	89µM*
O=C(NC1CCCc2c1[nH]c1ccc(F)cc21)c1ccncc1 (stereo not drawn)	?	-19%	?	i	?
COc1ccc(OC)c(CNC(=O)C2Cn3cccc3C(=O)N2CC(C)C)c1 (stereo not drawn)	-10%	-13%	4%	i	0%
COc1ccc(OC)c(CN2CCc3ncc(C(=O)Nc4ccccc4)n3CC2)c1	0%[88.5 µM]	-8%[70.6 µM]	?	i	112µM*
Cc1cccc(NC(=O)N2C[C@@H](F)C[C@H]2C(=O)N2CCc3ccccc3C2)c1	i	-17%	-10%	?	-6%
c1ccc(-c2cc3c(cn2)NCCN(CC2CC2)C3)cc1	i	-8%[70.6 µM]	?	?	-26%[230 µM]
O=C(NCC1CC1)c1nc2c(o1)CCN(CCCc1ccccc1)CC2	i	3%[70.6 µM]	-20%[138 µM]	?	?
O=C(c1ccncc1)N1CC(Oc2ccc(-c3noc(-c4ccccc4)n3)cc2)C1	-14%	-20%	-9%	?	?
Cc1nn(-c2ccc(F)cc2)c(C)c1[C@@H]1C=C[C@@H](NS(=O)(=O)c2cccs2)C1	?	-13%[70.6 µM]	?	i	?
CC(C)CNc1ccc2c(n1)C(C)(C(=O)NCc1cccnc1)CN(Cc1ccccc1)C2 (stereo not drawn)	-5%	6%	?	i	?
